From the supplement of paper PMC10849652
Targets with a hit are over-represented here; the source holds about 8,800 in all. About 0.5% of all pairs of compound and target were hits. A number with no mark means an inactive call.

What was measured:
Assay in all cases: log2 fold change, soluble protein after heating vs DMSO (PISA); higher = thermal stabilisation; K562 lysate, 10 uM; active = over 0.2 and 3.5 SD of the protein, either way, in both replicates (recomputed)
[1] = compound: CS(=O)(=O)CCNCc1ccc(-c2ccc3ncnc(Nc4ccc(OCc5cccc(F)c5)c(Cl)c4)c3c2)o1 [lapatinib]
Outline: (§1)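 Soluble protein was defined as the supernatant remaining after 21,000xg for 90 min, following pooling of heated aliquots and adjustment to 0.5% NP-40 at 4°C. Before that, crude K562 extract at 1 mg/mL protein in PBS pH 7.4 with 1 mM MgCl2 was treated with 10 μM compound for 30 min and heated for 3 min across 48°C-58°C. Quantification used TMTpro 16plex LC-MS/MS with channel sums equalised, and values are log-two fold changes in thermal stability relative to solvent controls from duplicates.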

[2] = compound: CS(=O)(=O)N1CCN(Cc2cc3nc(-c4cccc5[nH]ncc45)nc(N4CCOCC4)c3s2)CC1 [pictilisib]
Outline: as §1

[3] = compound: C[C@@H](Oc1cc(-c2cnn(C3CCNCC3)c2)cnc1N)c1c(Cl)ccc(F)c1Cl [crizotinib]
Outline: as §1

[4] = compound: C[C@H](C1=CC=C(C=C1)C(=O)NC2=C3C=CNC3=NC=C2)N
Outline: as §1

[5] = compound: C[C@H](Nc1ncnc2nc[nH]c12)c1cc2cccc(Cl)c2c(=O)n1-c1ccccc1 [duvelisib]
Outline: as §1

[6] = compound: Cc1cc(Nc2cc(CN3CCOCC3)c3nc(C)c(Cc4ccc(Cl)cc4F)n3n2)n[nH]1 [gandotinib]
Outline: as §1

[7] = compound: Cc1cc(Nc2cc(N3CCN(C)CC3)nc(Sc3ccc(NC(=O)C4CC4)cc3)n2)n[nH]1 [tozasertib]
Outline: as §1

[8] = compound: Cc1ccc(-n2nc(C(C)(C)C)cc2NC(=O)Nc2ccc(OCCN3CCOCC3)c3ccccc23)cc1 [doramapimod]
Outline: as §1

[9] = compound: Cc1ccc(NC(=O)c2ccc(CN3CC[C@H](N(C)C)C3)c(C(F)(F)F)c2)cc1Nc1nccc(-c2cncnc2)n1 [bafetinib]
Outline: as §1

[10] = compound: Cc1cccc(CC(=O)N2CCc3c2ccc(-c2cn(C)c4ncnc(N)c24)c3F)n1
Outline: as §1

[11] = compound: Cc1cn(-c2cc(NC(=O)c3ccc(C)c(Nc4nccc(-c5cccnc5)n4)c3)cc(C(F)(F)F)c2)cn1 [nilotinib]
Outline: as §1

[12] = compound: Cc1nc(Nc2n[nH]c3c2CN(C(=O)N[C@H](CN(C)C)c2ccccc2)C3(C)C)c2sccc2n1
Outline: as §1

[13] = compound: Cc1nc(Nc2ncc(C(=O)Nc3c(C)cccc3Cl)s2)cc(N2CCN(CCO)CC2)n1 [dasatinib]
Outline: as §1

[14] = compound: Cc1ncc(-c2ccnc(Nc3ccc(S(C)(=O)=O)cc3)n2)n1C(C)C
Outline: as §1

[15] = compound: Cn1cc(-c2ccc3c(c2)CCN3C(=O)Cc2cccc(C(F)(F)F)c2)c2c(N)ncnc21
Outline: as §1

[16] = compound: Cn1cc(CNCC2CCN(c3ncc(C(=O)NO)cn3)CC2)c2ccccc21 [quisinostat]
Outline: as §1

[17] = compound: Cn1cncc1[C@@](N)(c1ccc(Cl)cc1)c1ccc2c(c1)c(-c1cccc(Cl)c1)cc(=O)n2C [tipifarnib]
Outline: as §1

[18] = compound: NC(=O)Nc1cc(-c2cccc(F)c2)sc1C(=O)N[C@H]1CCCNC1
Outline: as §1

[19] = compound: NC(=O)c1cnc(N[C@@H]2CCCC[C@@H]2N)nc1Nc1cccc(-n2nccn2)c1
Outline: as §1

[20] = compound: NC1(c2ccc(-c3nc4ccn5c(=O)[nH]nc5c4cc3-c3ccccc3)cc2)CCC1
Outline: as §1

Chain of UniProt O43808 (O43808 whole entry, looked up): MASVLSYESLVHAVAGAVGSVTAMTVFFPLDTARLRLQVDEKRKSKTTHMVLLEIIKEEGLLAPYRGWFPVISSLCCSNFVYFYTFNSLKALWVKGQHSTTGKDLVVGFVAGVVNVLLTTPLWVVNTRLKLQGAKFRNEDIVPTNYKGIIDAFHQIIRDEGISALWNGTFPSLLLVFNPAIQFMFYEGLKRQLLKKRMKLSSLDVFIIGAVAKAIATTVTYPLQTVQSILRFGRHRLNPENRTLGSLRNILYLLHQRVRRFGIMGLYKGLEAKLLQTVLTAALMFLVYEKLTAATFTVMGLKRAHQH
Chain of UniProt Q9UPR3 (Q9UPR3 whole entry, looked up): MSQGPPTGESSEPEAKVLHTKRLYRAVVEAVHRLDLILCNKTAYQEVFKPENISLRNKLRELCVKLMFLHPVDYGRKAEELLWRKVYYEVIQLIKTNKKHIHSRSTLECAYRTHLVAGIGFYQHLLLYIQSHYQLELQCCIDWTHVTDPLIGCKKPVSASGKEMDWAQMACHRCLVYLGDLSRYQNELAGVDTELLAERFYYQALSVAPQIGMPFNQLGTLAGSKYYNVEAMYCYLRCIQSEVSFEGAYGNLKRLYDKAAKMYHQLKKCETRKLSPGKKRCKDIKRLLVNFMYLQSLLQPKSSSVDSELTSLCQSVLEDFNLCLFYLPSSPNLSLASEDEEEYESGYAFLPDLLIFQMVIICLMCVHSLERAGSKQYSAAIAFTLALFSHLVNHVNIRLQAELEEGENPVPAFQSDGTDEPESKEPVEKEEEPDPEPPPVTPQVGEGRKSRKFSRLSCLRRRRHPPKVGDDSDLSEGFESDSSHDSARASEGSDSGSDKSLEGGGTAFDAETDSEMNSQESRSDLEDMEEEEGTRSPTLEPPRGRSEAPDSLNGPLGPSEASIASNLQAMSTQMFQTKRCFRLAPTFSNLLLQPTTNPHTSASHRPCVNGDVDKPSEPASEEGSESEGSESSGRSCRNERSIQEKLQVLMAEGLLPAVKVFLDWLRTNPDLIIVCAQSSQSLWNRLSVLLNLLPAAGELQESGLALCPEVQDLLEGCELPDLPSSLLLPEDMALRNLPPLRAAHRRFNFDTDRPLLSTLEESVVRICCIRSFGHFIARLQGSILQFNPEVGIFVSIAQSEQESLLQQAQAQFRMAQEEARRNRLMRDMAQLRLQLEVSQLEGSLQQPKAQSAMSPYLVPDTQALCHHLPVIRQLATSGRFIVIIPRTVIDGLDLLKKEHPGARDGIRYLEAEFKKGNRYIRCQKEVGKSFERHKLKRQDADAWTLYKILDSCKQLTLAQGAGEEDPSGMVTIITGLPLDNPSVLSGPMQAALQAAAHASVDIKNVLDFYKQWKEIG
Chain of UniProt Q16629 (Q16629 whole entry, looked up): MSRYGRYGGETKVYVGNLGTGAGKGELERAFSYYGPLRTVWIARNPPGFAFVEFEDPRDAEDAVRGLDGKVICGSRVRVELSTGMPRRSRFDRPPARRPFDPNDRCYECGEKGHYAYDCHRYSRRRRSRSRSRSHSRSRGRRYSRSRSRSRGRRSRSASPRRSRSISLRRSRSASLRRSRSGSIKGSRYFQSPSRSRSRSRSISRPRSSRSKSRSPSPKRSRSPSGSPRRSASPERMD
Chain of UniProt Q7KZF4 (Q7KZF4 whole entry, looked up): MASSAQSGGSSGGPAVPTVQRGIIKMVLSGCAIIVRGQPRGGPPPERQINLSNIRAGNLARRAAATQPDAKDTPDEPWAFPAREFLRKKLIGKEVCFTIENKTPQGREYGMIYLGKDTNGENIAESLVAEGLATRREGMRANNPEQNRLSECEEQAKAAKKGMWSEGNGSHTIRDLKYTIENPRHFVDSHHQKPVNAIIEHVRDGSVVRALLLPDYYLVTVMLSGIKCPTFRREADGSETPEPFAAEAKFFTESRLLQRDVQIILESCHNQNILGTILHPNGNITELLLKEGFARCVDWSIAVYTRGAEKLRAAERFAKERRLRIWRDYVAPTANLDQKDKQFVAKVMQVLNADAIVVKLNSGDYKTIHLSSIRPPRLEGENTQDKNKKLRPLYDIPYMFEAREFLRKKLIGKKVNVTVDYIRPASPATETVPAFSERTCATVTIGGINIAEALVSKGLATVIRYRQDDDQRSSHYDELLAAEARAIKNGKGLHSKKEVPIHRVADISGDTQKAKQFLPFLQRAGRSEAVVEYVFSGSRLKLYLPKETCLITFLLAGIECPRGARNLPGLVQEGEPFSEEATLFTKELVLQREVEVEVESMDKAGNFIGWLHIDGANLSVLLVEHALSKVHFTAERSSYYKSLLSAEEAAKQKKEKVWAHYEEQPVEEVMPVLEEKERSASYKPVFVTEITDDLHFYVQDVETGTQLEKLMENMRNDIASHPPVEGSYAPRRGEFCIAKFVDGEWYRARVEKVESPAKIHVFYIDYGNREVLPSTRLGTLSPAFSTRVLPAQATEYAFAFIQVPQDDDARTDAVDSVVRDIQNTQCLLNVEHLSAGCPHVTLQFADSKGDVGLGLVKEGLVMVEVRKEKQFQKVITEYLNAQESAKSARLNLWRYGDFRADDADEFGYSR
Chain of UniProt Q01650 (Q01650 whole entry, looked up): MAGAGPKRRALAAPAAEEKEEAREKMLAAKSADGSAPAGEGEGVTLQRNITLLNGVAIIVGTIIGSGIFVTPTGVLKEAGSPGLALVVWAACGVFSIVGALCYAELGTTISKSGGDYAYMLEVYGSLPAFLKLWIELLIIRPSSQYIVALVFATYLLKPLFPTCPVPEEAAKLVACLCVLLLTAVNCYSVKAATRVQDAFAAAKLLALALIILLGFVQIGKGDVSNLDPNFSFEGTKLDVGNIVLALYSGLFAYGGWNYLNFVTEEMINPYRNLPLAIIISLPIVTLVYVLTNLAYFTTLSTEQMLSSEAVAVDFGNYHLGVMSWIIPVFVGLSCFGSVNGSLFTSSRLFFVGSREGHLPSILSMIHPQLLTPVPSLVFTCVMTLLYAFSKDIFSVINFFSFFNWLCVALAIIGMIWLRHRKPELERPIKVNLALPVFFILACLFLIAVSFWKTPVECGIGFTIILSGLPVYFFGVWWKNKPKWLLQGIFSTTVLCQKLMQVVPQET
Chain of UniProt Q9HBM1 (Q9HBM1 whole entry, looked up): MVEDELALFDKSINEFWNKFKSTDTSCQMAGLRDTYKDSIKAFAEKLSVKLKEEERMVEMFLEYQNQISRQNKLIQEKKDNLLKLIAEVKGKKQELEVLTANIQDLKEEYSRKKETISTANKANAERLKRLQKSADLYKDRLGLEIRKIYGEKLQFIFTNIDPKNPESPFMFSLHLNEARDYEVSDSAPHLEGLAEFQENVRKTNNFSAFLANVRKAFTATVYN
Chain of UniProt Q8N1F8 (Q8N1F8 whole entry, looked up): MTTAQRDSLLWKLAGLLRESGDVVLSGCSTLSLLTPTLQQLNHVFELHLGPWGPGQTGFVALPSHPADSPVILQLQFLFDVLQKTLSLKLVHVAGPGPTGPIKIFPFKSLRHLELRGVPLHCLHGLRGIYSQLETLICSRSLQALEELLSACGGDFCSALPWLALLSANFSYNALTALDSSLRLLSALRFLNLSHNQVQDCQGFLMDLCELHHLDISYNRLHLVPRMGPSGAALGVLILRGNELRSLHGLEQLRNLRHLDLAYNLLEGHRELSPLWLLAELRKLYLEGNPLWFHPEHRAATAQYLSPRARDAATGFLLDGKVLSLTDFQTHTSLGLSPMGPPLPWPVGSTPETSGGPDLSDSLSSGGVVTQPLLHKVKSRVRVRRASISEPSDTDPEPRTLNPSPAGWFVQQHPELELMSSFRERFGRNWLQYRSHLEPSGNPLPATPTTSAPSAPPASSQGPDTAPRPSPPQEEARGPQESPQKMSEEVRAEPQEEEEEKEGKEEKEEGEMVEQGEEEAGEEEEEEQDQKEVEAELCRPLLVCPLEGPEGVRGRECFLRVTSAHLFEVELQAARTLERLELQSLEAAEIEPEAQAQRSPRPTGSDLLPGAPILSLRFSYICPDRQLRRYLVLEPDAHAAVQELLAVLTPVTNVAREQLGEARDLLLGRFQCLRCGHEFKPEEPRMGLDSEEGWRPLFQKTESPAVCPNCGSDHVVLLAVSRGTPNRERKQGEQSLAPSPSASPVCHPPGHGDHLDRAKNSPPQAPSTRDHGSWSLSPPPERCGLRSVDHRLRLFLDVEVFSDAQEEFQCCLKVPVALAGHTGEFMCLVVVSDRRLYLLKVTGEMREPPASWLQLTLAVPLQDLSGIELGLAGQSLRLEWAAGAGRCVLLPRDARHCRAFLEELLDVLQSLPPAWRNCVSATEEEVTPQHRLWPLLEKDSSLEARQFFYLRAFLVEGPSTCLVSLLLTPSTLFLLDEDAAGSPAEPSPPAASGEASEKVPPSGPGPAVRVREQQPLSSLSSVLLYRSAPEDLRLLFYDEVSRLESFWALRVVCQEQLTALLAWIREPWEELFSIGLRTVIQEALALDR
Chain of UniProt P41440 (P41440 whole entry, looked up): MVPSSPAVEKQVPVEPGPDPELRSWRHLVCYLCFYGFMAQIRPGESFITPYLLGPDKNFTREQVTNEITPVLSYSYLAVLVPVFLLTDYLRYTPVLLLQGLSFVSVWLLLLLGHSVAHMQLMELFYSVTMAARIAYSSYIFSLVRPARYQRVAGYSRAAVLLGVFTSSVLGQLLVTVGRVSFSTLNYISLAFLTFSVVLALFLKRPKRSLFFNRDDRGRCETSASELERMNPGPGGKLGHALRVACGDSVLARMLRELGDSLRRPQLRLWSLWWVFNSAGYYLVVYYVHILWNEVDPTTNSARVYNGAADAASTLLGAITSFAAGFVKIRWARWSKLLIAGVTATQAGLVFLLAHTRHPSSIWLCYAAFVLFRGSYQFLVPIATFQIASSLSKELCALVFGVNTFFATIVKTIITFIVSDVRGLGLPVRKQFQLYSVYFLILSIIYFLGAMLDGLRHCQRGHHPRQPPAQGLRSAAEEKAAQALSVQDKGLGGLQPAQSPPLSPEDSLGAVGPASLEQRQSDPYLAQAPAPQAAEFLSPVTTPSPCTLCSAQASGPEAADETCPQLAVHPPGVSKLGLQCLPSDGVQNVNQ
Chain of UniProt O43805 (O43805 whole entry, looked up): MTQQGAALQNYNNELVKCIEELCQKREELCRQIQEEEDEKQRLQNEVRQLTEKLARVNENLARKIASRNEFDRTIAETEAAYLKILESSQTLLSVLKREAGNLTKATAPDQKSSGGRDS

| Target | log2 fold change [1] | log2 fold change [2] | log2 fold change [3] | log2 fold change [4] | log2 fold change [5] | log2 fold change [6] | log2 fold change [7] | log2 fold change [8] | log2 fold change [9] | log2 fold change [10] | log2 fold change [11] | log2 fold change [12] | log2 fold change [13] | log2 fold change [14] | log2 fold change [15] | log2 fold change [16] | log2 fold change [17] | log2 fold change [18] | log2 fold change [19] | log2 fold change [20] |
| --- | --- | --- | --- | --- | --- | --- | --- | --- | --- | --- | --- | --- | --- | --- | --- | --- | --- | --- | --- | --- |
| SLC25A32 (UniProt Q9H2D1) | -0.032 | -0.005 | -0.017 | -0.151 | -0.014 | 0.098 | -0.038 | -0.019 | -0.022 | 0.1 | 0.007 | 0.033 | 0.011 | 0.043 | -0.055 | -0.015 | 0.016 | 0.023 | -0.029 | -0.026 |
| SMG5 (UniProt Q9UPR3) | -0.038 | 0.057 | -0.007 | 0.01 | -0.006 | -0.003 | 0.019 | -0.131 | -0.035 | -0.007 | -0.058 | 0.034 | 0.003 | -0.054 | 0.03 | 0.013 | -0.115 | 0.097 | 0.048 | -0.027 |
| STARD3 isoform 3 (UniProt Q14849) | -0.094 | -0.087 | -0.024 | -0.072 | -0.005 | 0.027 | -0.075 | 0.021 | -0.209 | 0.084 | -0.06 | -0.008 | 0.272 (active) | 0.063 | 0.02 | 0.027 | -0.047 | -0.039 | 0.015 | 0.026 |
| SNRPD2 (UniProt P62316) | 0.017 | -0.01 | 0.016 | -0.055 | 0.018 | 0.057 | -0.014 | -0.009 | 0.078 | 0.052 | 0.014 | 0.015 | 0.024 | 0.015 | -0.02 | 0.007 | 0.014 | -0.027 | 0 | -0.002 |
| SLC19A1 (UniProt P41440) | -0.055 | 0.005 | -0.002 | -0.203 (active) | -0.037 | 0.148 | -0.021 | 0.004 | -0.053 | 0.07 | -0.026 | 0.014 | 0.019 | -0.032 | -0.017 | -0.077 | -0.01 | -0.015 | -0.027 | -0.004 |
| SLC7A5 (UniProt Q01650) | -0.004 | 0.026 | -0.069 | -0.308 (active) | 0.051 | 0.201 (active) | -0.012 | 0.019 | 0.046 | 0.129 | 0.022 | 0.008 | 0.055 | 0.014 | 0.008 | -0.106 | 0.003 | 0 | -0.029 | -0.003 |
| STK25 (UniProt O00506) | -0.058 | -0.041 | 0.008 | -0.036 | -0.055 | 0.18 | 0.033 | -0.081 | 0.001 | 0.005 | 0.037 | 0.265 | 0.235 | 0.026 | 0.059 | 0.013 | -0.027 | 0.165 | 0.032 | -0.009 |
| STK11IP (UniProt Q8N1F8) | 0.022 | 0.012 | -0.022 | 0.004 | -0.052 | -0.019 | -0.014 | 0.037 | -0.008 | 0.036 | 0.065 | 0.001 | -0.053 | -0.045 | -0.016 | -0.029 | -0.033 | -0.012 | -0.014 | 0.037 |
| SND1 (UniProt Q7KZF4) | -0.008 | -0.012 | -0.034 | 0.077 | 0.008 | -0.108 | 0 | 0.034 | -0.028 | -0.009 | -0.008 | -0.011 | -0.028 | -0.024 | 0.038 | -0.033 | -0.003 | 0.05 | -0.007 | -0.017 |
| SPC25 (UniProt Q9HBM1) | 0.029 | 0.029 | 0.001 | -0.01 | -0.021 | -0.007 | -0.013 | -0.005 | -0.031 | 0.011 | 0.042 | -0.02 | 0.002 | 0.03 | 0.046 | -0.019 | 0 | -0.01 | 0.002 | 0 |
| SLC25A17 (UniProt O43808) | -0.033 | 0.015 | -0.052 | -0.303 (active) | 0.029 | 0.072 | -0.069 | 0.007 | -0.066 | 0.085 | -0.049 | 0.006 | 0.01 | 0.032 | 0.023 | -0.125 | -0.068 | 0.028 | 0.038 | -0.026 |
| SSNA1 (UniProt O43805) | 0.012 | -0.015 | 0.138 | 0.003 | -0.038 | 0.061 | 0.045 | 0.019 | -0.014 | -0.034 | -0.038 | 0.057 | -0.004 | -0.004 | -0.079 | 0.081 | 0.007 | -0.039 | 0.006 | 0.019 |
| SHC1 isoform 6 (UniProt P29353) | 0.019 | -0.057 | 0.001 | 0.577 (active) | 0.005 | -0.106 | 0.005 | 0.065 | -0.034 | -0.175 | 0.034 | 0.011 | 0.046 | -0.02 | -0.005 | 0.022 | 0.006 | -0.036 | -0.029 | -0.001 |
| SRSF7 (UniProt Q16629) | -0.061 | 0.075 | 0.084 | -0.218 (active) | 0.058 | 0 | 0.036 | -0.01 | 0.05 | 0.194 | -0.006 | -0.053 | 0.011 | -0.056 | -0.006 | 0.047 | 0.016 | -0.088 | 0.019 | 0.034 |
| STAT2 (UniProt P52630) | 0.005 | -0.024 | -0.146 | 0.008 | 0.004 | -0.082 | 0.047 | 0.037 | -0.078 | 0.093 | -0.017 | 0.006 | -0.024 | -0.086 | 0.025 | -0.117 | -0.024 | 0.054 | 0.016 | -0.016 |
| SMN1 (UniProt Q16637) | 0.086 | 0.035 | -0.183 | -0.031 | 0.021 | -0.056 | 0.049 | 0.022 | 0.036 | 0.158 | 0.012 | 0.019 | -0.005 | -0.023 | 0.05 | -0.146 | 0 | -0.001 | 0.047 | 0 |
